Source: PubChem BioAssay (Tox21)
Where “and” joins values, the source holds several entries; their conditions need not be identical. Equal values may be shown once. Results filed as inconclusive are left out. Unmarked numbers belong to inactive results. Calls of active or inactive are those of the source. The call rests on the fitted dose curve; in most records, active means well fitted cell-killing curve with a large enough effect in the repeat runs; inconclusive means weak or mixed curves, or effect the other way; inactive means flat fitted curve, though single readings scatter.

Assay: qHTS RealTime-Glo MT Cell Viability Assay in HEK293 cells - 32 hour (AID 1224868); further: nearly all actives have a fitted effect of over 50% in size; on activity change, negative = cytotoxic: top concentration of the series differs between compounds
Conditions: RealTime-Glo luminescence; series mostly up to 76.8 µM; activity change, negative = cytotoxic: at the top concentration
From the text: National Center for Advancing Translational Sciences [NCATS]
NIH Chemical Genomics Center [NCGC]
U.S. Environmental Protection Agency [EPA]
National Institutes of Environmental Health Sciences [NIEHS]
National Toxicology Program [NTP]
U.S. Food and Drug Administration [FDA]
Measure of cell viability is critical in the cell-base assay. Analysis of cell viability is necessary for the characterization of cell responses to cytotoxic drugs and environmental stress. A RealTime-Glo MT Cell Viability Assay to monitor cell viability in real time of continues cell culture during 40 hours of compound treatment was used to screen Tox21 10K library compounds in Hek293 cells. The RealTime-Glo MT Cell Viability Assay is a nonlytic, homogeneous, bioluminescent method to measure cell viability in real time using a simple, plate-based method. The assay involves adding NanoLuc luciferase and a cell-permeant prosubstrate to cells in culture. Viable cells reduce the proprietary prosubstrate to generate a substrate for NanoLuc luciferase. This substrate diffuses from cells into the surrounding culture medium, where it is rapidly used by the NanoLuc Enzyme to produce a luminescent signal. The signal correlates with the number of viable cells, making the assay well suited for cytotoxicity studies.
Tox21 Assay Protocol Summary:
The mixture of Hek293 cell suspension and reagents were dispensed at 600cells/6 ul/well in 1536-well tissue culture treated black solid bottom plates using a Multidrop dispenser. After the assay plates were incubated at a 37 C/5% CO2 incubator for 5 hours, 23 nL of compounds dissolved in DMSO, positive and negative controls was transferred to the assay plate by a pintool work station. The plates were incubated at 37 C for 40 hours. The luminescence intensity were measured at 0h, 8h, 16h, 24h, 32h and 40h time points using ViewLux plate reader during compound treatment.
On the % scale 0 is the no-effect control and ±100 the full control effect; potency means the concentration at half of the fitted maximal effect.

Row | SMILES | activity change, negative = cytotoxic | Potency
1 | NCC(=O)CCC(=O)O | 9.09% [at 35.3 µM] | –
2 | OC(C#CCN1CCCC1)(c1ccccc1)c1ccccc1 | -10.8% [at 35.3 µM] | –
3 | COc1cc2nc(N3CCN(C(=O)C4COc5ccccc5O4)CC3)nc(N)c2cc1OC (stereo not given) | – | 21.3 µM (active)
4 | Cc1cccc(C)c1OCC(=O)N[C@@H](Cc1ccccc1)[C@@H](O)C[C@H](Cc1ccccc1)NC(=O)[C@H](C(C)C)N1CCCNC1=O | – | 23.9 µM (active)
5 | CC(=O)c1ccc2c(c1)N(CCCN1CCC(CCO)CC1)c1ccccc1S2 | – | 21.3 µM (active)
6 | OCCN1CCN(CCCN2c3ccccc3C=Cc3ccccc32)CC1 | -29.2% [at 35.3 µM] | –
7 | C=CCOC(=O)CCC1CCCCC1 | -0.993% | –
8 | CCCCCCCCCCCC(=O)OC[C@@H](O)[C@H]1OC[C@H](OCCO)[C@H]1OCCO | -3.4% | –
9 | CC(C)(C)Cl | 2.29% | –
10 | COS(=O)(=O)C(F)(F)F | 12.5% | –
11 | O=C(O)C1(C(=O)Nc2ccc(Cl)cc2Cl)CC1 | -13.3% | –
12 | CN(Cc1ccc(C(C)(C)C)cc1)Cc1cccc2ccccc12 | -22.5% [at 35.3 µM] | –
13 | CC1OC(=O)C(C)OC1=O (stereo not given) | -6.03% | –
14 | CCC(Cl)CCC(Cl)C(Cl)CC(Cl)C(Cl)C(Cl)CCl (stereo not given) | -1.51% | –
15 | O=C1CCC(=O)O1 | 4.18% | –
16 | OCCNCc1ccccc1 | -7.25% | –
17 | O=C(O)C1(C(=O)O)CCC1.[NH2-].[NH2-].[Pt+2] | -1.76% [at 35.3 µM] | –
18 | C=CC(=O)OCCOCCOCCOCCOC(=O)C=C | – | 34.8 µM (active) and 24.3 µM (active)
19 | CCCCC(=O)OCC(=O)[C@H]1[C@H](C)C[C@H]2[C@@H]3C[C@H](F)C4=CC(=O)C=C[C@]4(C)[C@@]3(F)[C@@H](O)C[C@@]21C | -15.6% [at 35.3 µM] | –
20 | Cc1[nH]c(C)c(Cl)c(=O)c1Cl | -20.8% [at 15.8 µM] | –

Row | SMILES | activity change, negative = cytotoxic | Potency
21 | CN1CCN(C(c2ccccc2)c2ccccc2)CC1 | 0.337% [at 35.3 µM] | –
22 | COC(C)OC | 4.11% | –
23 | OC(CN1CCC(Cc2ccc(F)cc2)CC1)c1ccc(Cl)cc1 (stereo not given) | – | 10.7 µM (active)
24 | O=S(c1cc(Cl)cc(Cl)c1O)c1cc(Cl)cc(Cl)c1O | -8.91% [at 35.3 µM] | –
25 | CC(C)(CO)[N+](=O)[O-] | 1.36% | –
26 | CCN(CC)c1ccc(C(=C2C=CC(=[N+](CC)CC)C=C2)c2cc(S(=O)(=O)O)ccc2S(=O)(=O)[O-])cc1 | -1.01% [at 35.3 µM] | –
27 | CCCC(=O)Nc1ccc(O)c(C(C)=O)c1 | -0.843% [at 35.3 µM] | –
28 | CCCn1cnc2c1c(=O)n(CCCCC(C)=O)c(=O)n2C | -1.78% [at 35.3 µM] | –
29 | CCO[C@H](Cc1ccc(OCCc2ccc(OS(C)(=O)=O)cc2)cc1)C(=O)O | 8.34% [at 35.3 µM] | –
30 | CNC(=O)CN(CCN(CCN(CC(=O)[O-])CC(=O)NC)CC(=O)[O-])CC(=O)[O-].O.[Gd+3] | 3.57% [at 35.3 µM] | –
31 | C/C(=C(\CCOP(=O)(O)O)SC(=O)c1ccccc1)N(C=O)Cc1cnc(C)nc1N | 2.89% [at 6.97 µM] | –
32 | COC(=O)C1=C(C)NC(COC(N)=O)=C(C(=O)OC(C)C)C1c1cccc(Cl)c1Cl (stereo not given) | – | 26.8 µM (active)
33 | CCO[Si](CCCCl)(OCC)OCC | 1.6% | –
34 | CCCCO | 3.38% | –
35 | NCC(=O)O | 7.53% [at 15.8 µM] | –
36 | CCC(CC)Nc1ccc(C)c(C)c1 | 1.23% | –
37 | CCC(C)c1cc(C(C)(C)C)c(O)c(C(C)(C)C)c1 (stereo not given) | 7.6% | –
38 | Nc1ccccc1S(=O)(=O)c1ccccc1 | -18% | –
39 | C=C(C)C(=O)OCCOCC | 16.6% | –
40 | C[N+]1(C)CCC(OC(=O)C(O)(c2ccccc2)C2CCCC2)C1 (stereo not given) | 0.165% [at 35.3 µM] | –
